A selection: hits, their analogues and other compounds. The true share with any hit is near 12%.
Cl transport mod – KCC2 (human) Cl- transport modulation. Q9H2X9. KCC2 cells, thallium flux FluoZin-2 fluorescence. B-score of Tl+ flux slope (higher = more flux/activation; lower = inhibition) at 10 µM. 2.2% of 190,000 active. AID 1456;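 active = thallium flux slope and its plate-corrected score both differing from the plate sample mean at a set confidence after two filtering rounds, in either direction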;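 note: slope of fluorescence scaled to starting intensity during 10 to 20 s after thallium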
Insulin prom inh – TRM-6 insulin promoter activity inhibition; 0.9% of 130,000 active; TRM-6 cells (human fetal islet line), insulin promoter-eGFP reporter, imaging; reporter expression induced with tamoxifen; AID 1273; inhibition, % at 2 µM;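 active = inhibition above the mean plus 3 SD, with well images judged a real hit on visual review, cut at about 60% in these data, passing the limit was not always enough; inconclusive = inhibition over the cutoff but images rejected on review; inactive = inhibition not above the cutoff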
WT yeast gro inh – growth inhibition of WT yeast, mitochondrial fusion screen; mitochondrial fusion phenotypic screen, WT strain; inhibition, % at 10 µM; 2.1% of 190,000 active; AID 1362; in the data active = inhibition above about 58%; tested in S. cerevisiae
Insulin prom up – MIN6 insulin promoter up-regulation | MIN6 insulin promoter-GFP reporter, high-content imaging; stronger effect = higher value | z-score at 5 µM | 0.3% of 190,000 active;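 active = z-score above 3 at 5 µM with at least 500 cells counted in the well; inconclusive = wells under 500 cells, flagged as cytotoxic or low count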
ROMK mod – modulators of human ROMK potassium channel | P48048 | B-score at 10 µM | Tet-inducible ROMK, thallium flux fluorescence; actives lie on both sides | 2% of 130,000 active;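 active = signal ratio slope over the read window, or its plate-corrected B-score, at least 3 SD from the plate mean, either direction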;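 note: B-score of the F/F0 ratio slope over 7 to 12 s after thallium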
Target sequence (P48048 whole entry, looked up): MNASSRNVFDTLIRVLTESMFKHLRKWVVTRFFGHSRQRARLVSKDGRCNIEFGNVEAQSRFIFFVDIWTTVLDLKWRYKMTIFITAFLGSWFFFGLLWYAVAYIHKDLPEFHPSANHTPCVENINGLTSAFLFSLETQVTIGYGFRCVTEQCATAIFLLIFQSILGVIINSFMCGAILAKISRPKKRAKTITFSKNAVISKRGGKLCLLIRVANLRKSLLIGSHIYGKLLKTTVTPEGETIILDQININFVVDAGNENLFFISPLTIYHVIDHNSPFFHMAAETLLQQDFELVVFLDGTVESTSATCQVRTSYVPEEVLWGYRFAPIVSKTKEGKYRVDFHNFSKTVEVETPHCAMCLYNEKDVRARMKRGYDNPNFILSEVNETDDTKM
Lmaj promast – reduces viability of Leishmania major promastigotes | resazurin fluorescence viability | AID 1063 | inhibition, % at 10 µM | 9% of 200,000 active; in the data active = inhibition above about 50%;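 note: promastigotes grown with compound for 44 hours at 28 °C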
Active calls of the source: *; ? = inconclusive; . = not tested or not shown.

SMILES | Cl transport mod | Insulin prom inh | WT yeast gro inh | Insulin prom up | ROMK mod | Lmaj promast
COC(=O)c1cc(=O)nc2scc(C)n12 | 0.539 | -5.0 | 13.4 | 0.8 | 1.36 | -2.8
CCOC(=O)Cc1csc(NC(=O)NC2(C(F)(F)F)Oc3cc(Cl)c(Cl)cc3O2)n1 | -0.0368 | -7.2 | -5.8 | 0.73 | 0.0226 | -1.5
Cc1ccc(S(=O)(=O)N2CCC(C(=O)N3Cc4ccccc4C3)CC2)cc1 | -0.129 | -22.9 | -6.0 | 1.31 | . | -1.4
CC(=O)NCN1CCN(CNC(C)=O)CC1 | -1.1 | . | 1.1 | -0.45 | . | -3.4
Nc1nc(CSc2nnc(-c3cccc(F)c3)n2-c2ccccc2)nc(N2CCOCC2)n1 | 0.214 | -162.5 | -16.3 | 0.38 | 0.811 | -4.3
O=C(NC1CCCCC1)C(c1cccnc1)N(C(=O)c1ccc(Cl)nc1)C1CCCCC1 (stereo not drawn) | 0.695 | -192.3 | -11.1 | -0.53 | . | 55.5*
CCn1c(CCNC(=O)c2cccs2)nnc1SCC(=O)Nc1ccc(Cl)cc1 | -1.29 | -400.0 | -14.8 | . | . | -1.0
Cn1c(=O)oc2cc(S(=O)(=O)NCc3ccc(C(=O)O)cc3)ccc21 | 0.217 | . | . | 0.45 | 0.00287 | .
CC(C)(C)NCc1ccc(OCc2cccs2)cc1 | -1.05 | -27.8 | -14.8 | -0.53 | -0.585 | 99.9*
COc1ccc(CCNC(=O)C(C(=O)c2ccccc2)n2cc(Cl)ccc2=O)cc1OC (stereo not drawn) | 0.269 | 2.7 | -29.4 | -0.51 | -0.0416 | 54.8*
O=C(NC(=S)Nc1ccccc1)c1ccc(-c2ccccc2)cc1 | 1.74 | 25.0 | 7.5 | 0.51 | 0.109 | 45.4
COc1ccc(C2=NN(C(=O)c3cccc([N+](=O)[O-])c3)C(c3cccc([N+](=O)[O-])c3)C2)cc1 (stereo not drawn) | . | -78.6 | -2.4 | -0.09 | . | 52.6*
Nc1c(C(=O)OCC2CCCO2)c2nc3ccccc3nc2n1-c1ccc2c(c1)OCCO2 (stereo not drawn) | 0.864 | 0.0 | -8.7 | -0.32 | . | 54.1*
COc1ccc(C2C(C#N)=C(/N=C/N3CCN(C)CC3)OC3=C2C(=O)CC(C)(C)C3)cc1OC (stereo not drawn) | -0.317 | 19.4 | -9.4 | -0.07 | 0.358 | 63.9*
O=[N+]([O-])c1cc(CN2CCCC2)ccc1Sc1ccc(Cl)cc1 | -0.218 | . | 52.3 | -0.82 | 0.0944 | 95.3*
Cc1ccccc1N(CC(=O)NCCSC1CCCCC1)S(=O)(=O)c1ccccc1 | -0.156 | -74.3 | -12.6 | -1.91 | -0.0309 | -4.2
Cc1cc(O)c(/C=N/Nc2cccc(Cl)c2)c(=O)o1 | -0.79 | . | 44.5 | -0.18 | 0.183 | 94.3*
O=C(CCNC(=O)Cn1cnc2ccccc2c1=O)NCC1COc2ccccc2O1 (stereo not drawn) | . | . | 12.8 | 1.21 | -1.12 | -4.5
O=C1c2ccccc2C(=O)c2c1oc(C(F)(F)F)c2C(=O)c1ccccc1 | 0.316 | 0.0 | -3.3 | 1.79 | . | 98.9*
CC1CCC(n2c(=S)[nH]c3ccccc3c2=O)CC1 (stereo not drawn) | 29.5* | 80.0* | 1.1 | 0.49 | . | 1.4
CCOc1ccc(CCNC(=O)COC(=O)c2ccccc2O)cc1OCC | 0.473 | . | -2.0 | -1.06 | -0.092 | 81.6*
CC(=O)Nc1ccc(NC(=S)NC(=O)c2ccc([N+](=O)[O-])cc2)cc1 | 0.538 | 21.1 | -3.0 | -0.06 | 0.199 | 62.7*
Cc1nn(C)c(C)c1S(=O)(=O)N1CCCC(C(=O)N2CCN(c3ccccc3)CC2)C1 (stereo not drawn) | 0.37 | . | 4.0 | -0.6 | . | -8.8
COc1ccc2c(c1)c1ncn(CCCN3CCOCC3)c(=O)c1n2C | 0.0151 | -400.0 | 3.3 | 0.15 | . | 54.6*
COc1ccc(S(=O)(=O)NCCOc2ccccc2)cc1C | -1.15 | . | 4.0 | 0.53 | -0.0306 | -4.5
SMILES | Cl transport mod | Insulin prom inh | WT yeast gro inh | Insulin prom up | ROMK mod | Lmaj promast
COc1ccc(Nc2nc(N)nc(CSc3nnc(C)s3)n2)cc1 | -0.0695 | 56.2 | 1.2 | 0.08 | . | 2.2
COc1cccc(NC(=S)N/N=C2\CC(C)(C)Oc3ccc(O)cc32)c1 | 0.515 | . | 26.6 | 0.03 | . | 4.0
CCOC(=O)C1(Cc2ccc(OC)cc2)CCN(C(=O)CN2CCCCC2=O)CC1 | 1.16 | . | 3.3 | -0.12 | 0.786 | 5.1
CC1(C)CC(=O)C2=C(C1)N=c1s/c(=C/c3ccc(F)c(F)c3)c(=O)n1C2c1ccc(F)cc1 (stereo not drawn) | . | . | 76.5* | -0.84 | -1.14 | 100.3*
C(#Cc1ccccc1)C[N+]1(CC#Cc2ccccc2)CCCC1 | 0.365 | 5.3 | 7.1 | 0.97 | -0.23 | 100.1*
CCOc1ccccc1CN1CCN(C2CCN(c3ccccc3F)CC2)CC1CCO (stereo not drawn) | 0.369 | . | -5.8 | -0.02 | -1.7 | 6.6
CCCC(=O)NC(Nc1ccccc1F)C(Cl)(Cl)Cl (stereo not drawn) | . | . | 4.1 | 0.02 | . | 10.4
O=C(c1ccco1)N1CCN(C/C=C/c2ccccc2)CC1 | . | . | -22.6 | 0.43 | . | 2.4
Cc1c(C(c2ccc(O)cc2)c2c(C)n(C)n(-c3ccccc3)c2=O)c(=O)n(-c2ccccc2)n1C | -0.396 | 0.0 | 17.8 | . | 0.0483 | -0.4

High-throughput results (PubChem)
